Most compounds without a hit are left out; they make up all but 0.86% or so of the library.
GLS inhibitor: qHTS for Inhibitors of Glutaminase (GLS); Glutaminase kidney isoform, mitochondrial (Homo sapiens), O94925; GLS enzymatic activity, qHTS titration; Potency, µM (series often up to 45.5 µM), inactives show top-dose activity change, negative = inhibition, most hits filed as inhibitors; 410,000 tested, 0.21% active
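Two-point fluorescence kinetic (t0, 30 min RT) for hKGA; glutamate detected via glutamate oxidase–HRP–Amplex Red. Substrate: 1 mM L-glutamine solution; buffer 45 mM KH2PO4, pH 8.2.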
APE1 inh: qHTS Assay for Inhibitors of the Human Apurinic/apyrimidinic Endonuclease 1 (APE1) | recombinant APE1, TAMRA/BHQ-2 abasic DNA cleavage fluorescence | 350,000 tested, 0.35% active | DNA repair nuclease/redox regulator APEX1 (Homo sapiens), P27695 | Potency, µM (highest dose often 65.8 µM), inactives show at the highest dose activity change, negative = inhibition, most hits filed as inhibitors;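 further: plate controls were vehicle for no effect and reference inhibitor for full effect; nearly all actives have a fitted effect of over 55% in size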
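Substrate: short duplex with […] THF abasic site, 5'-TAMRA and 3'-BHQ-2, 50 nM final. APE1 at 0.75 nM, preincubated 15 min RT with compound. Fluorescence increase from first to third read measured activity.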
RECQ1 inh-1: qHTS Assay for Inhibitors of RecQ-Like Dna Helicase 1 (RECQ1). ATP-dependent DNA helicase Q1 (Homo sapiens), P46063. RECQ1 DNA unwinding, red fluorescence kinetic read. Potency, µM (series often up to 57.3 µM), for the others: at the top dose activity, negative = inhibition, hits mostly inhibitors. 240,000 tested, 0.54% active. AID 2549, 2010;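 further: plate controls were vehicle for no effect and no enzyme for full effect; nearly all actives have a fitted effect of over 30% in size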
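50 nM RECQ1T1 preincubated 15 min with compound in Tris pH 8.0 buffer with MgCl2, DTT, Tween-20 and 2.5 ug/ml poly(dI-dC); started with 200 nM TAMRA/BHQ-2 forked duplex and 2 mM ATP. Unwinding read as fluorescence (525/598 nm), two reads 2 h apart.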
Tb PGK inh: qHTS Assay to Find Inhibitors of Phosphoglycerate Kinase. PGK/GAPDH coupled, Kinase-Glo luminescence, 60 min. Potency, µM (top dose mostly 57.5 µM), without a hit: at the top dose activity change, negative = inhibition, actives largely listed as inhibitors. 380,000 tested, 0.043% active; further: nearly all actives have a fitted effect of over 60% in size
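Recombinant glycosomal PGK reaction used 1,3-bisphosphoglycerate generated in-well by GAPDH (100nM final) in 100mM TEA pH 7.6, 5mM MgCl2, 0.01% Tween-20. After 60 minutes at room temperature, ATP was read by Kinase-Glo Plus luminescence end-point.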
FEN1 inhibitor: qHTS Assay for the Inhibitors of Human Flap endonuclease 1 (FEN1); P39748; Recombinant FEN1 flap cleavage, fluorescence, 15 min; Potency, µM (doses to about 114 µM), inactives show at the highest dose activity change, negative = inhibition, hits mostly inhibitors; 390,000 tested, 0.35% active; AID 588795, 2011; further: nearly all actives have a fitted effect of over 65% in size
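Nuclease activity of 10 nM FEN1 was measured after 15 min of room-temperature exposure to titrated compounds, by adding 50 nM flap substrate and reading plates at 0 and 15 min.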
BLM inh: qHTS Assay for Inhibitors of Bloom's syndrome helicase (BLM). 350,000 tested, 0.2% active. recombinant BLM DNA unwinding, fluorescence dequenching. RecQ-like DNA helicase BLM (Homo sapiens), P54132. Potency, µM (titrated, usually from 56.1 µM), without a hit: at the top dose activity change, negative = inhibition, hits mostly inhibitors. AID 2528, 2010;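 further: plate controls were vehicle for no effect and no enzyme for full effect; nearly all actives have a fitted effect of over 35% in size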
RECQ1 inh conf: Confirmation qHTS Assay for Inhibitors of RecQ-Like Dna Helicase 1 (RECQ1). shares compounds with RECQ1 inh-1. RECQ1 helicase DNA unwinding, fluorescence. Potency, µM (series often up to 229 µM), for inactives: at the highest dose activity change, negative = inhibition, hits mostly inhibitors. 610 tested, 28% active; further: nearly all actives have a fitted effect of over 45% in size
ADP FP counter: Counterscreen for RECQ1 Inhibitors: ADP Fluorescence Polarization Displacement Assay. shares compounds with RECQ1 inh-1. ADP fluorescence polarization displacement counterscreen. Potency, µM (top dose mostly 228 µM), without a hit: at the top dose activity change, negative = inhibition, usual class: inhibitors. 530 tested, 27% active. AID 2711, 2010; further: nearly all actives have a fitted effect of over 45% in size
RECQ1 inh-2: Confirmation qHTS Assay for Inhibitors of RecQ-Like Dna Helicase 1 (RECQ1) - Round 2 Cherry Picks; AID 504841, 2011; 1,100 tested, 15% active; shares compounds with RECQ1 inh-1; Potency, µM (titrated, usually from 119 µM), for inactives: top-dose activity, negative = inhibition, most hits filed as inhibitors; recombinant RECQ1 DNA unwinding, red fluorescence; further: nearly all actives have a fitted effect of over 50% in size
* hit, by the source's call; i = inactive; ? = inconclusive; . = no result given; [ ] = another dose, or the depositor's remark. The call rests on the fitted dose curve; in most records, active means well fitted curve in the direction sought with a large enough effect; inconclusive means small, poorly fitted or top-dose-only effect, or another doubt; inactive means no such curve, though single readings can be large; an effect the other way counts as inactive or inconclusive. Unless noted, on the % scale 0 is the no-effect control and ±100 the full control effect; potency means the concentration at half of the fitted maximal effect.

SMILES	GLS inhibitor	APE1 inh	RECQ1 inh-1	Tb PGK inh	FEN1 inhibitor	BLM inh	RECQ1 inh conf	ADP FP counter	RECQ1 inh-2
CCCCN(CCC(=O)O)c1ccc(/C=C/c2ccnc3ccccc23)cc1	.	.	.	.	-16.6%	.	.	.	.
Cc1cc[n+](CCC2CCCCC2)cc1	.	.	.	.	2.0%	.	.	.	.
CCc1ccc(O)c(N=Cc2ccccc2O)c1	0.8%	-0.5%	-5.0%	i	-15.1%	-5.4%	.	.	.
COc1cc(C(=O)NC(=S)Nc2ccc(N3CCCC3)cc2)cc(OC)c1OC	1.8%	-10.0%	?	-4.9%	8.3%	-3.2%	.	.	-9.7%
Cc1nnc(NC(=O)CSc2nnc(-c3ccc(S(=O)(=O)N4CCCC4)cc3)n2C)s1	2.6%	4.4%	-0.7%	12.1%	-0.8%	-5.7%	-1.0%	13.4%	.
COc1ccccc1N(C)S(=O)(=O)c1ccc(C(=O)OCC(=O)Nc2ccccc2F)cc1	-18.6%	?	i	-7.5%	9.4%	-13.1%	.	.	.
COc1cc(C(C)=O)ccc1COc1ccc(C(=O)OCC(=O)NC2CCS(=O)(=O)C2)cc1OC (stereo unspecified)	-4.7%	-2.9%	31.6µM*	0.0%	-5.5%	-0.4%	.	.	-9.4%
Cc1cc(O)ccc1N=Cc1c(C(F)(F)F)[nH][nH]c1=O	52.8%	16.9%	8.91µM*	.	?	-9.6%	-0.2%[114 µM]	6.31µM*	-6.8%
Clc1ccccc1-c1nnc2sc(C3COc4ccccc4O3)nn12 (stereo unspecified)	1.0%	4.8%	4.47µM*	i	-7.9%	-8.4%	-12.9%[114 µM]	?	-19.1%
Cc1ccc(/C=N/Nc2ccc(C(=O)O)cc2)s1	0.0%	-1.6%	-11.2%	-10.9%	-10.5%	-1.9%	.	.	.
COc1ccc(NC(=O)c2ccc(CNS(=O)(=O)c3cccc(OC)c3)cc2)cc1	-4.4%	-5.0%	35.5µM*	-1.8%	-10.3%	-3.6%	.	.	0.3%
CCOC(=O)c1c(C)oc2nc(C)nc(NCCc3ccc(SC)cc3)c12	-12.2%	.	.	-2.6%	4.8%	-2.1%	.	.	.
CC(NC(=O)/C(=C/c1ccc2c(c1)OCO2)NC(=O)c1cccc([N+](=O)[O-])c1)C(=O)O (stereo unspecified)	16.7%	15.5%	-5.5%	0.1%	-1.1%	-3.7%	14.0%	-14.8%	.
CC(C)(C)Nc1nc(C#N)nc(Nc2ccccc2)n1	.	-1.2%	-1.0%	.	.	-11.4%	.	.	.
Cc1cc(/C=N/Nc2ccc([N+](=O)[O-])cn2)c(C)n1-c1ccc(C(=O)O)cc1	-24.0%	?	17.8µM*	-25.4%	?	?	?	.	.

Compound activity (PubChem BioAssay)
